# The source made the active and inactive calls. How the source made its calls: active means hit-call score of the fitted dose curve at least 0.9, where 1 is the maximum; inactive means score below 0.9.
# Read-out: Plasminogen activator inhibitor-1 (PAI1), SERPINE1 (gene 5054)
# Test: BSK_hDFCGF_PAI1: BioMAP Diversity Plus: hDFCGF Assay for Plasminogen activator inhibitor-1 (PAI1) Biomarker Activity (AID 2283066)
# Details: primary human foreskin fibroblasts; actives raise or lower the signal
# Outline: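 ELISA readout of PAI-1 from primary human skin fibroblast cultures, 24 h after compound addition. Gain or loss of signal was fitted bidirectionally against DMSO baseline.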
Structure (SMILES),outcome,AC50
O=C1OC(c2ccc(O)cc2)(c2ccc(O)cc2)c2ccccc21,inactive,
CN(C)CCCN1c2ccccc2Sc2ccc(Cl)cc21,,31.9 µM (active)
Nc1nc(=S)c2[nH]cnc2[nH]1,inactive,
CC(C)OC(=O)C(C)(C)Oc1ccc(C(=O)c2ccc(Cl)cc2)cc1,,3.97 µM (active)
CCCCC(CC)CO (stereo not given),inactive,
CCCCCCC(C=O)=Cc1ccccc1,inactive,
CCOCCOCCO,inactive,

# Read-out: Intercellular Adhesion Molecule 1 (ICAM1), ICAM1 (gene 3383)
# Test: BSK_KF3CT_ICAM1: BioMAP Diversity Plus: KF3CT Assay for Intercellular Adhesion Molecule 1 (ICAM1) Biomarker Activity (AID 2283067)
# Details: primary human keratinocytes with fibroblasts; actives raise or lower the signal
# Outline: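 Dose the keratinocyte/fibroblast co-culture, wait 24 h, measure ICAM-1 by ELISA, then fit increases or decreases against DMSO. Cytotoxicity is checked in parallel cultures by SRB total-protein staining.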
Structure (SMILES),outcome,AC50
O=C(O)CC(O)(CC(=O)O)C(=O)O,inactive,
COc1ccc(OC(F)(F)F)cc1CN[C@H]1CCCN[C@H]1c1ccccc1,inactive,
CS(=O)(=O)c1ccc([C@@H](C[C@H]2CCC(=O)C2)C(=O)Nc2cnccn2)cc1Cl,inactive,
O=C1c2c(O)cccc2Cc2cccc(O)c21,,25.1 µM (active)
Cc1c(C)c2c(c(C)c1O)CCC(C)(COc1ccc(CC3SC(=O)NC3=O)cc1)O2 (stereo not given),,14.1 µM (active)
CCCCC(CC)COC(=O)CCCCCCCC(=O)OCC(CC)CCCC (stereo not given),inactive,
C#CC(O)C(CC)CCCC (stereo not given),inactive,
NCCOCCOCCN,inactive,
COC(=O)[C@H]1[C@H]2C[C@@H]3c4[nH]c5cc(OC)ccc5c4CCN3C[C@H]2C[C@@H](OC(=O)c2cc(OC)c(OC)c(OC)c2)[C@@H]1OC,inactive,
COC(=O)CCC(=O)OC,inactive,
CC(=O)O,inactive,
CC(=O)CC(c1ccccc1)c1c(O)c2ccccc2oc1=O (stereo not given),inactive,
CC(=O)O[C@]1(C(C)=O)CC[C@H]2[C@@H]3C=C(Cl)C4=CC(=O)[C@@H]5C[C@@H]5[C@]4(C)[C@H]3CC[C@@]21C,inactive,
c1ccc2occc2c1,inactive,
NC1CCCCC1,inactive,
NC(=Nc1ccccc1)Nc1ccccc1,inactive,
CCCCC(CC)COP(=O)(OCC(CC)CCCC)OCC(CC)CCCC (stereo not given),inactive,
O=C(N[C@@H](c1ccccc1)[C@@H]1CCCCN1)c1cccc(C(F)(F)F)c1Cl,,30.7 µM (active)
Oc1ccccc1O,,4.58 µM (active)
CC(=O)[C@@]1(O)CC[C@H]2[C@@H]3CCC4=CC(=O)CC[C@]4(C)[C@H]3CC[C@@]21C,inactive,
CCCCOC(=O)CCCCC(=O)OCCCC,inactive,
CCc1nc(N)nc(N)c1-c1ccc(Cl)cc1,inactive,
CO[C@@H]1COCC[C@@H]1N[C@@H]1CC[C@@](C(=O)N2CCc3ncc(C(F)(F)F)cc3C2)(C(C)C)C1,inactive,
O=C1OC(c2ccc(O)cc2)(c2ccc(O)cc2)c2ccccc21,inactive,
CN(C)CCCN1c2ccccc2Sc2ccc(Cl)cc21,,35.4 µM (active)
Nc1nc(=S)c2[nH]cnc2[nH]1,inactive,
CC(C)OC(=O)C(C)(C)Oc1ccc(C(=O)c2ccc(Cl)cc2)cc1,inactive,
CCCCC(CC)CO (stereo not given),inactive,
CCCCCCC(C=O)=Cc1ccccc1,inactive,
CCOCCOCCO,inactive,

# Read-out: Interferon-gamma inducible Protein 10 (IP10), CXCL10 (gene 3627)
# Test: BSK_KF3CT_IP10: BioMAP Diversity Plus: KF3CT Assay for Interferon-gamma inducible Protein 10 (IP10) Biomarker Activity (AID 2283068)
# Details: primary human keratinocytes with fibroblasts; actives raise or lower the signal
# Outline: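 Signal is secreted/surface IP-10 by ELISA in a human primary skin co-culture of keratinocytes and foreskin fibroblasts, taken 24 h post-dosing; DMSO served as negative control.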
Structure (SMILES),outcome,AC50
O=C(O)CC(O)(CC(=O)O)C(=O)O,inactive,
COc1ccc(OC(F)(F)F)cc1CN[C@H]1CCCN[C@H]1c1ccccc1,inactive,
CS(=O)(=O)c1ccc([C@@H](C[C@H]2CCC(=O)C2)C(=O)Nc2cnccn2)cc1Cl,inactive,
O=C1c2c(O)cccc2Cc2cccc(O)c21,,28.8 µM (active)
Cc1c(C)c2c(c(C)c1O)CCC(C)(COc1ccc(CC3SC(=O)NC3=O)cc1)O2 (stereo not given),,11.3 µM (active)
CCCCC(CC)COC(=O)CCCCCCCC(=O)OCC(CC)CCCC (stereo not given),inactive,
C#CC(O)C(CC)CCCC (stereo not given),inactive,
NCCOCCOCCN,inactive,
COC(=O)[C@H]1[C@H]2C[C@@H]3c4[nH]c5cc(OC)ccc5c4CCN3C[C@H]2C[C@@H](OC(=O)c2cc(OC)c(OC)c(OC)c2)[C@@H]1OC,inactive,
COC(=O)CCC(=O)OC,inactive,
CC(=O)O,inactive,
CC(=O)CC(c1ccccc1)c1c(O)c2ccccc2oc1=O (stereo not given),inactive,
c1ccc2occc2c1,inactive,
NC1CCCCC1,inactive,
NC(=Nc1ccccc1)Nc1ccccc1,inactive,
CCCCC(CC)COP(=O)(OCC(CC)CCCC)OCC(CC)CCCC (stereo not given),inactive,
O=C(N[C@@H](c1ccccc1)[C@@H]1CCCCN1)c1cccc(C(F)(F)F)c1Cl,,37.1 µM (active)
Oc1ccccc1O,inactive,
CC(=O)[C@@]1(O)CC[C@H]2[C@@H]3CCC4=CC(=O)CC[C@]4(C)[C@H]3CC[C@@]21C,inactive,
CCCCOC(=O)CCCCC(=O)OCCCC,inactive,
CCc1nc(N)nc(N)c1-c1ccc(Cl)cc1,inactive,
CO[C@@H]1COCC[C@@H]1N[C@@H]1CC[C@@](C(=O)N2CCc3ncc(C(F)(F)F)cc3C2)(C(C)C)C1,inactive,
O=C1OC(c2ccc(O)cc2)(c2ccc(O)cc2)c2ccccc21,inactive,
CN(C)CCCN1c2ccccc2Sc2ccc(Cl)cc21,,30.8 µM (active)
Nc1nc(=S)c2[nH]cnc2[nH]1,inactive,
CCCCC(CC)CO (stereo not given),inactive,
CCCCCCC(C=O)=Cc1ccccc1,,30.5 µM (active)
CCOCCOCCO,inactive,
